The structures appear in SMILES notation. About 13,000 (27%) of roughly 48,000 compounds showed an effect of 50% or more. The list shows a part of the results.

The subject of this experiment is Wolbachia pipientis. Nature of the experiment: Anti-Wolbachia Cell-Based Screen. It is filed as functional. Also on record: scale not given: in the data most compounds retested in dose-response had high values. The conditions noted are these: 5 µM.
For the molecule `CC(=O)N1CCC(N2CCOC(CC3CCCCC3)C2)CC1` (stereo not given), the “Percent Effect” value was -12.42%.

For `Cc1cc(CN2CCN(C(=O)NCc3ccc(C)s3)CC2)no1`, the “Percent Effect” value came out at 0.1424%.

As to `N#Cc1cccc(OCCN2CCC(C(=O)N3CCOCC3)CC2)c1`, the “Percent Effect” value is reported as -12.33%. Then `Cc1c(Br)cccc1C(=O)NCC1CCNCC1.Cl`, with 5.039%; and `O=C(N[C@@H]1CNCCC[C@H]1O)c1ccc(OCCN2CCCC2)cc1`, with 0.07573%; and `OCCNc1nccc(-c2c[nH]nc2-c2ccco2)n1`, with 131.5%. For `CS(=O)(=O)NC[C@@H]1OC[C@H]2CN(Cc3ccsc3)CC[C@H]21.O=C(O)C(F)(F)F`, the “Percent Effect” value turned out to be 83.99%.

Regarding `Cc1ccc(C(=O)N2CCCC(Nc3ccc(F)cc3)C2)cc1` (stereo not given), the “Percent Effect” value is on record as -37.46%. Then `Cc1ccsc1C(=O)N1CC(C(=O)N2CCCC2)C2(CCOCC2)C1` (stereo not given), with -0.2023%; and `Cn1ccnc1CN1CCC(F)(F)C2(CCN(c3cnccn3)C2)C1.O=C(O)C(F)(F)F` (stereo not given), with 108.4%. `CC1CCN(c2nc3c(cnn3-c3ccccc3)c(=O)[nH]2)CC1`: the “Percent Effect” value is reported as 0.2654%. Consider `CC1CCN(S(=O)(=O)NCCCn2cncn2)CC1`, for which the “Percent Effect” value is on record as 4.517%. With `CCOC(=O)CN1CC(c2nc(-c3ccsc3)no2)C1.O=C(O)C(=O)O`, the “Percent Effect” value was -3.591%. For `CN(C)c1nc2c(c(N3CCCC4(CC3)CNC(=O)O4)n1)CCCC2` (stereo not given), the “Percent Effect” value stood at 98.47%.

As to `Cc1ccc(CN2C[C@H](OCCN(C)C)[C@H]3OCCC[C@H]32)o1.O=C(O)C(F)(F)F.O=C(O)C(F)(F)F`, the “Percent Effect” value is on record as 11.84%. `COCC(NC(=O)c1ccc(O)nc1)c1ccc(C)o1` (stereo not given): the “Percent Effect” value is listed as 3.678%.

For the molecule `c1ncc(-c2cn(CCSc3cnn[nH]3)nn2)cn1`, the “Percent Effect” value is listed as -12.65%. Then `CC(C)[C@@H]1CN(Cc2ccccc2C#N)C[C@H]1N(C)C`, with 11.57%. For `Cc1oncc1C(=O)N1CCC2(CC1)CC(N1CCOCC1)C2.O=C(O)C(F)(F)F`, the “Percent Effect” value was determined as 99.49%.

Take `COc1nc2c(cc1C(=O)N(C)Cc1n[nH]c3c1CCCC3)CCC2`: the “Percent Effect” value is given as -1.669%. With `N[C@@H]1CCN(Cc2cccc(N3CCOCC3)c2)C[C@H]1O` the figure was -37.83%. As to `COCCN1CCC(CNC(=O)C2(c3cc(C)cc(C)c3)CC2)CC1`, the “Percent Effect” value turned out to be 106.5%. As to `O=C(CCOc1cccc(F)c1)N1CCCC(n2cncn2)C1` (stereo not given), the “Percent Effect” value is -0.888%. With `CCN(Cc1cccs1)S(=O)(=O)N(C)C(C)C`, the “Percent Effect” value was determined as 15.86%.

Turning to `CC(C)N1CCC(Cc2cncc(-c3ccccc3C(=O)O)n2)C1` (stereo not given), the “Percent Effect” value worked out at 128.5%. As for `COCC(=O)N1CCN(c2cc(-n3cccc3)nc(C)n2)CC1`, the “Percent Effect” value turned out to be -19%. With `COc1cccc2c1OCCCN(c1nc(N)nc3c1CCNC3)C2` the figure was -2.498%. Then `CCC[C@H]1CN(S(C)(=O)=O)C[C@@H]1NC(=O)CCCn1ccnc1`, with 0.7566%; and `CN(C)CCN1CCCC12CCN(Cc1nccn1C)CC2.O=C(O)C(F)(F)F.O=C(O)C(F)(F)F.O=C(O)C(F)(F)F`, with 106.1%. Consider `CC(O)CN1CCN(C(=O)c2cc3ccccc3n2C)CC1` (stereo not given), for which the “Percent Effect” value is given as 80.19%. With `CN(CC(=O)N1CCCC1c1noc(C2CC2)n1)C1CC1` (stereo not given) the figure was -4.612%. `Clc1cc(CN2CCCC2Cn2cncn2)c2ncccc2c1` (stereo not given): the “Percent Effect” value was 9.576%.

`Cc1ccc(-c2nc(CNc3ccc(C(N)=O)c(C)c3)cs2)o1`: the “Percent Effect” value turned out to be 16.54%. As for `CN(Cc1cccnc1)C1CC2(CCN(c3ncc(F)cn3)CC2)C1.O=C(O)C(F)(F)F.O=C(O)C(F)(F)F`, the “Percent Effect” value is reported as -6.301%. With `NCCN1CCC(c2nnc(Cn3ccnc3)n2C2CC2)CC1` the figure was 3.949%; with `O=S1(=O)COCCN1CCOc1ccccc1`, -11.75%. For the molecule `CNCc1cc(F)ccc1Oc1ccc(Cl)cc1`, the “Percent Effect” value was found to be 118.2%. With `Cc1ccc(C2CCCCCN2Cc2cn(C)nc2C)cc1` (stereo not given) the figure was 6.787%; with `CSCC(=O)N[C@H]1CN(CC2CCOCC2)C[C@@H]1c1ccccc1`, 6.905%.

As to `CC(C)(C)c1cnc(CN2CCC(NC(=O)NC3CCCCC3)CC2)o1`, the “Percent Effect” value is given as -3.337%.

Turning to `CN(CC1COc2ccccc2O1)C(=O)NCCCn1ccnc1` (stereo not given), the “Percent Effect” value was -8.094%.

For the molecule `CCN(Cc1cccc2c1OCO2)C(=O)NCCOC`, the “Percent Effect” value turned out to be 78.96%. For the molecule `COC(=O)CCN(CC1CCOC1)C1CC1` (stereo not given), the “Percent Effect” value was -6.747%.

For `Cc1ccc(N2CC[C@@H]3[C@@H](CO[C@H]3CNC(=O)c3ccco3)C2)nn1`, the “Percent Effect” value is listed as 1.851%. With `O=C(O)CCCc1ccc2c(c1)CC(=O)N2` the figure was -9.679%; with `Cc1cn2c(n1)CCC(NS(=O)(=O)c1cc(C)sc1C)C2` (stereo not given), -1.827%. In the case of `CCCc1n[nH]c(C2CN(C(=O)c3ccco3)CCO2)n1` (stereo not given), the “Percent Effect” value is listed as -0.9471%. Then `CS(=O)(=O)c1ccc2c(c1)N(C(=O)Cc1cccc(F)c1)CCC2`, with 1.079%. Then `Cc1cc(C(=O)NC(C)c2nnn[nH]2)c2ccc(C)c(C)c2n1` (stereo not given), with -4.141%. On to `CCn1nnc2c1CCN(S(C)(=O)=O)C2COCc1ccccc1` (stereo not given), for which the “Percent Effect” value was -2.948%.
